Screens deposited in PubChem BioAssay by National Center for Advancing Translational Sciences (NCATS).
D1 potentiator: Potentiators of Human D1 Dopamine Receptor: qHTS; D(1A) dopamine receptor (Homo sapiens), P21728; HEK293 TREx D1 cells, calcium flux, dopamine EC20 potentiation; potentiation, % at 10 µM; actives 0.036% (n = 360,000); AID 504651, 2011; in the data active means potentiation above about 30%; further: 0% is about no effect
TRHR PAM: qHTS for Small Molecule Agonists and Allosteric Enhancers of Human TRH Receptor: Primary Screen for Enhancers; TRHR cells, fluo-8 calcium fluorescence, EC20 TRH enhancement; actives 0.66% (n = 360,000); enhancement, % at 2 µM; Thyrotropin-releasing hormone receptor (Homo sapiens), P34981; in the data active means enhancement above about 30%; further: 0% is about no effect
Target sequence (P34981 whole entry, looked up): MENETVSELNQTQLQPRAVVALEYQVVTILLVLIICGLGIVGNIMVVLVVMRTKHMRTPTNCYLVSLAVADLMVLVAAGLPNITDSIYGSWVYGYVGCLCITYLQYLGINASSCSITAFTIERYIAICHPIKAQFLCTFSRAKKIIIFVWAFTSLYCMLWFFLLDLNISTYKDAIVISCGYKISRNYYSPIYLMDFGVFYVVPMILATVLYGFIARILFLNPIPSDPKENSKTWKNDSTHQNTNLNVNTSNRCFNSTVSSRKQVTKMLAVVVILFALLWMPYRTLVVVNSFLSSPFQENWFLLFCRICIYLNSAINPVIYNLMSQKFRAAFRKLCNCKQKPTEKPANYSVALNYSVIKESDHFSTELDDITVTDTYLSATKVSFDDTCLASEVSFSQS
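TRHR-expressing cells loaded with fluo-8 calcium dye were read kinetically (ex 480/em 530) during compound addition, then stimulated with an EC20 of TRH (10 nM final). Enhancement of the Gq-mediated intracellular calcium response was scored.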
TRHR ag: qHTS for Small Molecule Agonists and Allosteric Enhancers of Human TRH Receptor: Primary Screen for Agonists; Thyrotropin-releasing hormone receptor (Homo sapiens), P34981; actives 0.18% (n = 360,000); activation, % at 2 µM; TRHR cells, calcium flux fluo-8, FDSS agonist mode; further: 0% is about no effect
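In this calcium-flux screen, cells bearing human TRHR are dye-loaded with fluo-8, baselined for 10 cycles, then exposed to library compounds; positive kinetic calcium responses during the agonist phase mark hits, with TRH as control.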
D1 antagonist: Antagonist of Human D 1 Dopamine Receptor: qHTS. HEK293 TREx D1 cells, calcium flux, dopamine EC80; hits give low values. AID 504652, 2011. actives 3.2% (n = 360,000). D(1A) dopamine receptor (Homo sapiens), P21728. activity change, negative = inhibition, % at 10 µM; in the data active means activity change below about -30%; further: on the % scale 0 is the no-effect control and ±100 the full control effect
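Tetracycline-induced HEK293 Trex D1 cells, force-coupled to calcium, dye-loaded; compounds added and read 180 s, then EC80 dopamine added and calcium flux tracked kinetically another 180 s.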
D1 agonist: Allosteric Agonists of the Human D1 Dopamine Receptor: qHTS | AID 504660, 2011 | actives 1% (n = 360,000) | HEK293 T-REx D1 cells, calcium flux, agonist mode | activation, % at 2 µM | D(1A) dopamine receptor (Homo sapiens), P21728; further: 0% is about no effect
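Tetracycline-induced HEK293 TREx D1 cells, force-coupled to calcium signalling, were dye-loaded with a no-wash calcium kit. Compound was pin-added after a 10 s baseline. Fluorescence was read kinetically at 1 cycle/s for 180 s, with calcium rises flagged as agonism.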
* marks the source's active call; other numbers are inactive results; . = no result shown; ! = repeats disagree. Most compounds without a hit are left out; they make up all but 4.7% or so of the library. Unless noted, no stated cut-off is given here; in the data, active means activation above about 30%; inactive means the rest.

SMILES	D1 potentiator	TRHR PAM	TRHR ag	D1 antagonist	D1 agonist
Cc1c(C(=O)Nc2cccc(C(F)(F)F)c2)sc2nc[nH]c(=O)c12	0.8	4.4	-1.4	-4.5	-0.2
C/C(=N\NC(=S)NCC(C)(C)C)c1cc(F)cc(F)c1O	-11.4	7.4	1.2	-84.9*	21.5
COc1ccc(NC(=O)CN2C(=O)CSc3ncccc32)cc1	2.9	-8.1	0.7	8.5	0.8
COC(=O)C1CCN(C(=O)/C=C/c2ccc3c(c2)OCO3)CC1	-1.4	-2.6	0.3	0.9	1.5
O=C(O)Cc1ccc(NC(=O)c2ccc3c(c2)C(=O)N(CC2CCCO2)C3=O)cc1 (stereo unspecified)	-12.3	-2.7	0.7	-39.0*	1.9
O=C(Nc1nnc(SCc2ccccn2)s1)C1CC(=O)N(c2ccc(F)cc2)C1 (stereo unspecified)	-1.9	6.8	0.7	-17.8	4.9
CCC(C)(C)n1nnnc1C(c1cc2ccc(OC)cc2[nH]c1=O)N1CCc2ccccc2C1 (stereo unspecified)	13.2	-0.8	0.1	-4.1	1.0
CCn1c(CNc2ccc(OC)cc2)nnc1SCC(=O)N1CCCc2ccccc21	-3.6	-11.9	-1.1	-22.9	-0.5
O=C(O)CCN1C(=O)C2C3c4ccccc4C(c4ccccc43)[C@@H]2C1=O (stereo partly specified)	2.1	-4.4	-0.5	-31.1*	3.0
Cc1ccc(C(=O)COC(=O)CNC(=O)C(c2ccccc2)c2ccccc2)cc1[N+](=O)[O-]	7.1	-19.7	0.2	-2.7	2.5
COc1c(O)cc2oc(-c3ccc(O)cc3)cc(=O)c2c1O	-7.5	-2.3	-0.7	-21.1	1.8
Cc1c2cc(O)c(=O)cc-2oc2cc(O)c(O)cc12	-3.1	6.1	2.7	-3.8	33.8*!
CCCCn1c(=O)[nH]c2nc3cc(NC(C)=O)ccc3nc2c1=O	-1.4	-4.6	11.2	-4.3	10.5
O=C(N/N=C/c1ccccc1)C1CCCN1C(=O)c1cc([N+](=O)[O-])cc([N+](=O)[O-])c1 (stereo unspecified)	-0.2	19.1	0.2	10.1	0.5
Cc1cccc(-c2csc3ncnc(Sc4nnnn4C)c23)c1	4.7	3.0	-1.1	-3.7	0.1
O=C1C2CCCN2C(=O)N1CCCN1CCN(c2ccc([N+](=O)[O-])cc2)CC1 (stereo unspecified)	-1.4	-5.7	0.6	-29.1	5.2
CCOc1ccc(CCNc2ncnc3onc(C)c23)cc1OCC	-4.6	-12.4	0.8	-21.9	26.1
CCCN(C(=O)c1ccc(N2CCCC2=O)cc1)C1CCS(=O)(=O)C1 (stereo unspecified)	.	3.0	0.3	7.5	1.3
O=C(c1ccc(S(=O)(=O)N2CCC(c3nc4ccccc4[nH]3)CC2)cc1)N1CCOCC1	7.7	6.9	-0.1	-89.0*	2.1
O=P(O)(CCc1ccccn1)CN1CCCCC1	-3.9	-8.9	-0.3	-31.9*	0.6
Cc1ccccc1OCC(=O)N1N=C(C(F)(F)F)CC1(O)C(C)(C)C (stereo unspecified)	4.7	1.3	-0.4	15.1	59.4*
CCC(=O)Nc1sc2c(c1C(N)=O)CCN(Cc1ccccc1)C2	1.0	-3.3	38.6*	-10.5	166.3*
COc1ccccc1N(CC(=O)NCCSCc1ccc(C)cc1)S(=O)(=O)c1ccccc1	0.9	-4.6	4.0	-32.3*	26.3
COC(=O)c1ccccc1NC(=O)Cn1c(-c2nonc2N)nc2ccccc21	-10.4	1.1	-0.5	-67.5*	0.4
Cc1ccc(C)n1NC(=O)c1ccccc1Cl	-3.1	-1.8	-0.2	-10.2	2.7
SMILES	D1 potentiator	TRHR PAM	TRHR ag	D1 antagonist	D1 agonist
N#Cc1c(NC(=O)Cn2cnc3ccccc3c2=O)oc(-c2ccccc2)c1-c1ccccc1	-10.6	-5.0	-0.4	-54.9*	3.7
COc1ccc(N=Cc2c(O)n(-c3cccc(C)n3)c(=O)c3ccccc23)c(OC)c1	11.3	2.3	8.5	-20.2	9.2
COc1ccc(N(Cc2cccs2)C(=O)c2ccc(OCC(C)C)cc2)cc1	2.8	19.1	-0.3	2.7	34.1*
Cc1ccc(CSCCNC(=O)CN(c2cccc(C)c2C)S(=O)(=O)c2ccccc2)cc1	-0.8	-7.1	2.8	-5.6	17.1
O=C(OCCN1C(=O)c2ccccc2C1=O)c1cc(S(=O)(=O)N2CCOCC2)ccc1Cl	-1.6	-1.5	0.0	-20.8	0.7
CC(=O)c1cccc(NC(=O)COC(=O)c2ccc3c(c2)OCO3)c1	.	11.5	-0.1	-31.2*	9.4
Cc1ccc(Cn2nnc3c(=O)n(CC(=O)OCc4ccccc4)cnc32)cc1	-7.2	4.9	0.3	-33.0*	3.6
CCCCCN(C(=O)COC(=O)c1ccc(C)cc1)c1c(N)n(CCCC)c(=O)[nH]c1=O	-1.8	2.6	1.4	-34.6*	2.5
COCCn1c(SCC(=O)N2CCCC2)nnc1C(C)C	1.8	4.5	0.4	-10.0	2.3
Cc1noc(C)c1CSCC(=O)Nc1nc(-c2ccc(F)c(F)c2)cs1	-10.9	-8.7	0.4	-43.0*	16.0
CCOC(=O)C1CCCN(CCC(=O)Nc2cccc(C)c2)C1 (stereo unspecified)	-6.8	-0.1	-0.5	-37.7*!	4.5
O=C(Nc1nc2ccccc2s1)c1ccc(S(=O)(=O)N2CCCC2)cc1	0.3	-0.6	0.9	-45.7*	0.5
COc1ccc(OC)c(CN2CCC(CNC(=O)Nc3cccc(Cl)c3)CC2)c1	-3.4	3.1	-1.1	-7.9	26.0
COc1ccc(Nc2nc3ccc(Cl)cc3nc2-n2nc(C)cc2C)cc1	-3.1	-8.0	0.2	-7.3	2.0
O=C1C2CCCN2C(=O)N1CCCCN1CCN(c2ccc(F)cc2)CC1 (stereo unspecified)	-9.9	7.0	0.4	-33.5*	4.9
O=C(O)c1ccc(COc2ccccc2/C=C2\NC(=O)N(Cc3ccc(F)cc3)C2=O)cc1	5.7	-5.5	-0.5	-33.3*	5.5
Cc1ccc(C(=O)Nc2nnc(S(=O)(=O)N3CCc4ccccc43)s2)cc1	4.0	-5.3	-0.1	-7.8	2.0
COc1ccc(/C=C2\SC(=O)N(CCNC(=O)C3CCN(S(=O)(=O)c4cccs4)CC3)C2=O)cc1	-6.0	0.6	-0.1	-35.4*	6.3
CCc1ccc(NC(=O)CCCc2nnc3n(C(C)CC)c(=O)c4sccc4n23)cc1 (stereo unspecified)	-0.9	7.4	0.1	6.0	2.4
CCCN1CCN(CCCNC(=O)c2cc3c(s2)-c2c(C)cccc2OC3)CC1	-10.4	-1.8	0.5	-38.1*!	5.2
